A number with no mark means an inactive call. This is one part of the list. Calls of active or inactive are those of the source.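 Rule for the calls, unless noted: active = mean inhibition above a cutoff equal to the average over all tested compounds plus one standard deviation (cut at about 70% in these data); inactive = the rest.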

Experiment [1] addresses Nuclear receptor coactivator 1 (Homo sapiens) (UniProt Q15788). As to the kind of experiment: NCOA1 GAL4-fusion reporter inhibition – cell-based, luminescence, quadruplicate, confirmation (AID 588820;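 active = mean inhibition above 46.68%, the untreated control wells mean plus 3 SD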;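 note: 0% = DMSO wells and 100% = gossypol 36 µM treated wells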). The conditions noted are these: HEK293 GAL4-SRC1 luciferase reporter, at 3.6 µM, stronger effect = higher value. Background: Reporter assays use an easily measured gene product as a stand-in for the process of interest.

Experiment [2] in a line: repression of VP16-driven luciferase reporter – cell-based, luminescence, high throughput, counter-screen for SRC1 inhibitor project (AID 588824; in the data active = inhibition above about 25%). The conditions noted are these: cell-based VP16 transactivation luciferase luminescence; at 3.6 µM; stronger effect = higher value.
The test system of experiment [3] is transactivating tegument protein VP16 (Human herpesvirus 1). As to the kind of experiment: compounds suppressing VP16-driven luciferase signal – cell-based, luminescence, single concentration, counter-screen for SRC2 inhibitor project (AID 652007; in the data active = inhibition above about 36%). Particulars: cell-based VP16 transactivation luciferase reporter, at 8.9 µM, stronger effect = higher value.
The target of experiment [4] is Nuclear receptor coactivator 2 (Homo sapiens) (UniProt Q15596). Briefly: inhibition of GAL4-SRC2 driven luciferase expression – cell-based, luminescence, HEK293, triplicate, confirmation (AID 652008;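 active = mean inhibition above 46.5%, the solvent-only control mean plus 3 SD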;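 note: 0% = DMSO-treated cells and 100% = Gossypol at 36 µM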). The conditions noted are these: HEK293 GAL4-SRC2 luciferase reporter, at 8.9 µM, stronger effect = higher value.
The target in experiment [5] is Receptor-interacting serine/threonine-protein kinase 2 (Homo sapiens) (UniProt O43353). As to the kind of experiment: inhibitors of RIPK2 association with NOD2 – fluorescence, CHO cells, BLA complementation, triplicate, confirmation (AID 624370;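 active = mean inhibition across replicates above a set limit taken from the earlier primary screen, cut at about 21% in these data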;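 note: 0% = DMSO-only wells and the high end = clavulanate BLA-blocked wells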). The conditions noted are these: CCF4 FRET, at 4.98 µM, stronger effect = higher value.
The nature of experiment [6]: BLA reporter readout interference – cell-based, CHO-K1 CMV-bla, CCF4 FRET, fluorescence, artefact control for NOD2-RIPK2 interaction inhibitor project, confirmation (AID 624371;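 active = mean inhibition above the low-control mean inhibition plus three low-control SD, cut at about 11% in these data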;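 note: 0% = DMSO only wells and 100% = clavulanate high control wells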). The conditions noted are these: CCF4 FRET ratio, counterscreen, at 4.98 µM, stronger effect = higher value. A general note: Counterscreens check selectivity or assay interference.
Experiment [7] in a line: VP16-driven transactivation reporter suppression – cell-based, luminescence, HEK293, counter-screen for COUP-TFII antagonist project (AID 687007; in the data active = inhibition above about 13%). The conditions noted are these: HEK293 Gal4-VP16 luciferase reporter, at 8.5 µM, stronger effect = higher value.
Experiment [8] deals with COUP transcription factor 2 (Homo sapiens) (UniProt P24468). Briefly: retest of COUP-TFII reporter suppressors – cell-based, luciferase reporter, HEK293, triplicate, confirmation (AID 687008;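 active = mean inhibition over three repeats above a set limit taken from the earlier primary screen, cut at about 38% in these data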;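 note: 100% = cells given the luciferase reporter alone without the COUP-TF2 vector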). The conditions noted are these: HEK293 NGFI-A luciferase reporter, luminescence; at 8.5 µM; stronger effect = higher value.
Experiment [9] concerns the target Photoreceptor-specific nuclear receptor (Homo sapiens) (UniProt Q9Y5X4). Briefly: retest of NR2E3-NCOR disrupting agonists – cell-based, luminescence, CHO-S two-hybrid, confirmation (AID 624378;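 active = average inhibition above a cutoff equal to the mean inhibition of all tested compounds plus one SD, cut at about 70% in these data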;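 note: 0% = DMSO in NR2E3 cells and 100% = DMSO in cells lacking NR2E3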). The conditions noted are these: CHO-S mammalian two-hybrid NR2E3-NCOR, luciferase luminescence; at 3.98 µM; stronger effect = higher value.
A short description of experiment [10]: nonselective effects on VP16 transactivation – cell-based, luminescence, CHO-S, high throughput, counter-screen for NR2E3 agonist project, confirmation (AID 624379).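 Note: 0% = DMSO with VP16-transfected cells and 100% = DMSO with cells lacking VP16; higher means less reporter light so more repression of VP16 activity.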 The conditions noted are these: CHO-S GAL4-VP16 luciferase reporter, at 3.98 µM, stronger effect = higher value.
Experiment [11] concerns the target Galanin receptor type 2 (Homo sapiens) (UniProt O43603). As to the kind of experiment: blockers of human galanin receptor 2 – cell-based, confirmation (AID 866; in the data active = inhibition above about 27%;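 note: cells stimulated with galanin at about its EC80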). The conditions noted are these: GALR2-expressing cells, antagonist mode, at 4 µM, stronger effect = higher value.
Experiment [12] is described as follows: nonspecific BLA reporter inhibition – CHO NFAT-bla cells, FRET readout, counter-screen for GALR2 antagonist project, confirmation (AID 867;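 active = inhibition above the mean inhibition across tested compounds plus 3 SD, cut at about 27% in these data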;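 note: 0% = 500 nM thapsigargin stimulated wells and 100% = unstimulated BSA only wells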). Particulars: beta-lactamase FRET, thapsigargin-stimulated, at 4.2 µM, stronger effect = higher value.
The target in experiment [13] is (Lyso)-N-acylphosphatidylethanolamine lipase (Mus musculus) (UniProt Q8VD66). As to the kind of experiment: mouse ABHD4 hydrolase blockers, triplicate – biochemical, fluorescence polarization, confirmation (AID 720658;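 active = mean inhibition across replicates above the hit cutoff set in the primary screen, cut at about 30% in these data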;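 note: 0% = wild-type ABHD4 with DMSO and 100% = catalytically dead S159A mutant with DMSO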). Particulars: purified mABHD4, FP-Rh probe fluorescence polarization; at 8.92 µM; stronger effect = higher value. Background: In fluorescence polarisation assays a small probe gives low polarisation when free and higher when bound to something large.

In experiment [14] the test system is DAF-12 nuclear receptor (Heterodera glycines), GAL4-LBD fusion. As to the kind of experiment: hgDAF-12 GAL4 fusion reporter activation, retest – cell-based, luminescence, HEK293, GAL4-LBD fusion, confirmation (AID 743050;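 active = mean activation over triplicate wells above the hit cutoff derived from the earlier primary screen, cut at about 11% in these data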;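 note: 0% = DMSO low control and 100% = 2 mM sodium butyrate high control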). Particulars: HEK293 GAL4-hgDAF12 luciferase reporter, agonist mode; at 6.8 µM; stronger effect = higher value; percent of butyrate response.
Experiment [15] addresses Oxysterols receptor LXR-beta (Homo sapiens) (UniProt P55055). Briefly: nonspecific reporter activation via LXR – cell-based, luminescence, HEK293, H. glycines campaign, counter-screen for hgDAF-12 agonist project, confirmation (AID 743051;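 active = mean activation of the triplicate above a set limit carried over from the primary screen, none filed active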). The conditions noted are these: HEK293 Gal4-LXR luciferase reporter, 24 h; at 6.8 µM; stronger effect = higher value.

Receptor-interacting serine/threonine-protein kinase 2 (Homo sapiens), sequence (O43353 whole entry, looked up): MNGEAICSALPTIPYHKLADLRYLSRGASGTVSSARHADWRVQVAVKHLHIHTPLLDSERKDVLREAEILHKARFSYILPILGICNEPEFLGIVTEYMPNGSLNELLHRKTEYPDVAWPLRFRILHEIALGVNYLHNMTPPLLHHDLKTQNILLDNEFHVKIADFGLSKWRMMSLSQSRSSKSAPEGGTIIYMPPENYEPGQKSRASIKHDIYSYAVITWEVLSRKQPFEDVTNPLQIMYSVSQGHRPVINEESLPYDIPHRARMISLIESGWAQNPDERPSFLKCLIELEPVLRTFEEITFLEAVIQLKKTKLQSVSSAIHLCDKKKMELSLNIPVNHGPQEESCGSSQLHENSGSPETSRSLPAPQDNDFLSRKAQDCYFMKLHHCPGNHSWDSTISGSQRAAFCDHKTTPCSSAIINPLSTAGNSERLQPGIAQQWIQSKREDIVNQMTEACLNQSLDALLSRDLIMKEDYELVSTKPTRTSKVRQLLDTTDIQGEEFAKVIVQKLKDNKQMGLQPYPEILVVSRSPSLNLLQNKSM
Nuclear receptor coactivator 2 (Homo sapiens), sequence (Q15596 whole entry, looked up, the tested form may be a part): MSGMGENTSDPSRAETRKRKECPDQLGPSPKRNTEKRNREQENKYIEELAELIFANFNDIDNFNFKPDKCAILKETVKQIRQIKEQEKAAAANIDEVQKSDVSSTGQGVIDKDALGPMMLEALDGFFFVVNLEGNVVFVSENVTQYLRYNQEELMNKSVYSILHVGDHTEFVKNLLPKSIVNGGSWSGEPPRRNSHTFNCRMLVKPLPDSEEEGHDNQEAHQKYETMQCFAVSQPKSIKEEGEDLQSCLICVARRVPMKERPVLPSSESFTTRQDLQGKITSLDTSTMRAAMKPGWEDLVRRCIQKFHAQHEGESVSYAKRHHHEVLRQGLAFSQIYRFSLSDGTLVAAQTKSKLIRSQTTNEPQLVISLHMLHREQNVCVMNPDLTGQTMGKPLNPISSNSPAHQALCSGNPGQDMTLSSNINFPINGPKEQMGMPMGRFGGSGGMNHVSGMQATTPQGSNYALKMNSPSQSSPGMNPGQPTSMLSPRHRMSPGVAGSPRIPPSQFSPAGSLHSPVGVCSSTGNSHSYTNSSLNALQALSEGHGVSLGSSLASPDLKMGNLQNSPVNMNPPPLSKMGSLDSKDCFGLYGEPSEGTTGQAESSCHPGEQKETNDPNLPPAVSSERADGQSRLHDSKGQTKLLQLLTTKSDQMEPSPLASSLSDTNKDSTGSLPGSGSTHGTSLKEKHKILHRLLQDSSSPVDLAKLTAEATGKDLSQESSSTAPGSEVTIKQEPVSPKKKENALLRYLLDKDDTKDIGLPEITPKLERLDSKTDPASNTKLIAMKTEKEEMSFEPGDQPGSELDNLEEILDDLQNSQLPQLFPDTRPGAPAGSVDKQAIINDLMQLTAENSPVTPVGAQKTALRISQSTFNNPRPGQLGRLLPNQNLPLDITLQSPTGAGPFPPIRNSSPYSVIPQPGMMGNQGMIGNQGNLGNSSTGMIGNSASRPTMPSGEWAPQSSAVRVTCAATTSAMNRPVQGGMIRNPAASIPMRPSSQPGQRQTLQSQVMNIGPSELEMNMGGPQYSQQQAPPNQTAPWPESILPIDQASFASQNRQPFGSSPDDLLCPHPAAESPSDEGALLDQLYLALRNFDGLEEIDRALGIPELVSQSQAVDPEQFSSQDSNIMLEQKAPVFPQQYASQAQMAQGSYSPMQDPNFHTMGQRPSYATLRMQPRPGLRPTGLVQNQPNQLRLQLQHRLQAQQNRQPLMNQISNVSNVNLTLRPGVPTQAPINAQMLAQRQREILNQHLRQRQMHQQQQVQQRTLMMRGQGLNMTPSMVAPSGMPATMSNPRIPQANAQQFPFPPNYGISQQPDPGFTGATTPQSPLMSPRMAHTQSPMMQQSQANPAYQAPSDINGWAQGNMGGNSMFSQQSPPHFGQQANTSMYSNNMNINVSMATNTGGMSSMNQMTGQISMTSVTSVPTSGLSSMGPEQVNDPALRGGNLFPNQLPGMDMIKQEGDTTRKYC
Nuclear receptor coactivator 1 (Homo sapiens), sequence (Q15788 whole entry, looked up, the tested form may be a part): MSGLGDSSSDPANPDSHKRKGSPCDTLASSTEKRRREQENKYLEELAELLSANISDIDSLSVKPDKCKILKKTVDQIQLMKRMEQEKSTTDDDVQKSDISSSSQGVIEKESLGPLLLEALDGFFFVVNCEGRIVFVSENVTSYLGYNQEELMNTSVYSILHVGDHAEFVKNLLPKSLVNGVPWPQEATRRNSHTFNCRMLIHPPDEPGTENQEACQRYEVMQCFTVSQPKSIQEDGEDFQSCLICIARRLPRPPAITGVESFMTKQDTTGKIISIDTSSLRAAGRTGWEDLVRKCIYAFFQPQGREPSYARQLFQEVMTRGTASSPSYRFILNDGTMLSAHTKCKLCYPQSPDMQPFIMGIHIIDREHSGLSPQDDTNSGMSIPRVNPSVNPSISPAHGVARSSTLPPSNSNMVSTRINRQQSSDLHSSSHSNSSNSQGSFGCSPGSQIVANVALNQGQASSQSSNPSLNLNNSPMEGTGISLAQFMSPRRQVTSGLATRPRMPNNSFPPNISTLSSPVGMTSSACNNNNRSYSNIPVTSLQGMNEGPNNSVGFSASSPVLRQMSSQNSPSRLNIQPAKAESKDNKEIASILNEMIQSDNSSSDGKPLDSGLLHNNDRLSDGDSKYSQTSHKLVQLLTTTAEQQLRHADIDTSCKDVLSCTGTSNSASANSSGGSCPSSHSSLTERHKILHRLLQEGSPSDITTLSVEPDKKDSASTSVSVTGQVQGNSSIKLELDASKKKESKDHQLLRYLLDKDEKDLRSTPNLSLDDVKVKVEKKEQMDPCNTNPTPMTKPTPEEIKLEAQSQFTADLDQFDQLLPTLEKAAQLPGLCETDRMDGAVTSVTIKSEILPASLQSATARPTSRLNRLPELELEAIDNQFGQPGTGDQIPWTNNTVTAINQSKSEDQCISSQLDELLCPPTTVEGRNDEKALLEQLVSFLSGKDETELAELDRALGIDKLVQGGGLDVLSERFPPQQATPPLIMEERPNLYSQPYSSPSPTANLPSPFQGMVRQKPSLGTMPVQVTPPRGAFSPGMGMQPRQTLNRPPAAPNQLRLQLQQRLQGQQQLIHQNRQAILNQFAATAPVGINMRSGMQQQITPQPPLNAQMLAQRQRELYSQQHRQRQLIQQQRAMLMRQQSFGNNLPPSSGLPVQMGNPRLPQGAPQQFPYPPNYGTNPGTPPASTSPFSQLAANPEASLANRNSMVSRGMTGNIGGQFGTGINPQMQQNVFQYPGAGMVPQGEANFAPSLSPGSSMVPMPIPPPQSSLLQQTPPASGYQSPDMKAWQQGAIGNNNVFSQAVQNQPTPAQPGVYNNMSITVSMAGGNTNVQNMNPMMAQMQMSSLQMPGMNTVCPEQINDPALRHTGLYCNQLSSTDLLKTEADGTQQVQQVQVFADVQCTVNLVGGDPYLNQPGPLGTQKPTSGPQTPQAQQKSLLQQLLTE
Photoreceptor-specific nuclear receptor (Homo sapiens), sequence (Q9Y5X4 whole entry, looked up): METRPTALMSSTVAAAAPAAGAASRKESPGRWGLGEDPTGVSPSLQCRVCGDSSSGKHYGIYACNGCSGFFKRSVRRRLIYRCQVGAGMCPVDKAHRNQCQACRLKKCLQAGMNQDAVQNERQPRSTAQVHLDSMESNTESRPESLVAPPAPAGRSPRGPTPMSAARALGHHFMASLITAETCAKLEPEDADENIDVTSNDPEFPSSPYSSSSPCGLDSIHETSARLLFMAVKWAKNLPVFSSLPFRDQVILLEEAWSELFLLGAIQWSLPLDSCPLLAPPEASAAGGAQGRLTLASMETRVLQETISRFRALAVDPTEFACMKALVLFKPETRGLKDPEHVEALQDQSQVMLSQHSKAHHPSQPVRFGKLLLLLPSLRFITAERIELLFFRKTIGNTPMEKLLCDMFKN
COUP transcription factor 2 (Homo sapiens), sequence (P24468 whole entry, looked up): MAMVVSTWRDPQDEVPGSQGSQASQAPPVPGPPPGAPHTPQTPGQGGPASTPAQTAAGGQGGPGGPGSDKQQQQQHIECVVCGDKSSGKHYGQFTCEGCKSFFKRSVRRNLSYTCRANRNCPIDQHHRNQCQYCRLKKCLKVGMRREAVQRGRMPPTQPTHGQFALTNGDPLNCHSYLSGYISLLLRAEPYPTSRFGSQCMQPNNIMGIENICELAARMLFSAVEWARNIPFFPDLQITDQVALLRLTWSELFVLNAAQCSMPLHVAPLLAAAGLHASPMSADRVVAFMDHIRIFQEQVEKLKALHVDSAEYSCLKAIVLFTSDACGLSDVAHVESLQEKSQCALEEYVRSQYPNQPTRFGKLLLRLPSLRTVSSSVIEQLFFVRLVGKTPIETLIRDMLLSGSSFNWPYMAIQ
Galanin receptor type 2 (Homo sapiens), sequence (O43603 whole entry, looked up): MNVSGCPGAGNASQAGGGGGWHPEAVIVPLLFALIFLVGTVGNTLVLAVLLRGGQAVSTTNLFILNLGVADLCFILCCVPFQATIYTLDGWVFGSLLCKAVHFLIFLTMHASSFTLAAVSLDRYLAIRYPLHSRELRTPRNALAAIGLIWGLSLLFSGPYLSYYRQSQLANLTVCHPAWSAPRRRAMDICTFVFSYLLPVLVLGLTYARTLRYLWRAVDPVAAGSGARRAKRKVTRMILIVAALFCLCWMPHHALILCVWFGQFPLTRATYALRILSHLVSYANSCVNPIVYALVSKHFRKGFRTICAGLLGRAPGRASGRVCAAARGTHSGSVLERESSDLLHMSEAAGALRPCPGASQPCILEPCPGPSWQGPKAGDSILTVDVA
(Lyso)-N-acylphosphatidylethanolamine lipase (Mus musculus), sequence (Q8VD66 whole entry, looked up): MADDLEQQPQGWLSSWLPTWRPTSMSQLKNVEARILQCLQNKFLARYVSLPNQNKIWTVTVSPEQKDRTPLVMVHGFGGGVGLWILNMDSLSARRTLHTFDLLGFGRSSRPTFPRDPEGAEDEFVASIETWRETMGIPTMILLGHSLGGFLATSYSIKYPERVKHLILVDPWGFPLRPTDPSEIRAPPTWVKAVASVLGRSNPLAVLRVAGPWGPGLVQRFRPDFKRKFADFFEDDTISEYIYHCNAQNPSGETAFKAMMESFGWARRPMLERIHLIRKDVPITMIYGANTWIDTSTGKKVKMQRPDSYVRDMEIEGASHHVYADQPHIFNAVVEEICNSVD

The term inhibition denotes the relative decrease from the control value, in per cent. Take `O=C(NCCc1cccc(Cl)c1)c1ccc(OC2CCN(Cc3ccccn3)CC2)cc1`: the inhibition in [1] was -20.2%; in experiment [2], -8.94%; in [3], 12.7%; in experiment [4] it was 39.1%.
For `CN(C)S(=O)(=O)N1CCC(Oc2cccc(C(=O)NC3CCCCC3)c2)CC1`, the inhibition in experiment [1] is -42%; in experiment [2], 22%; in [3], 4.19%; in experiment [4], 13.4%.
Regarding `O=C(CSc1ncn[nH]1)Nc1nc(-c2cccc([N+](=O)[O-])c2)cs1`, the inhibition in experiment [5] is 2.59%; in experiment [6], 3.63%.
As for `OC[C@@H]1CN(Cc2ccncc2)C[C@H](n2cnc3c(N4CCN(c5ccccc5)CC4)ncnc32)O1`, the inhibition is 2.2% in experiment [1], 37.8% (active) in experiment [2], 8.35% in [7] and 44.6% (active) in experiment [8].
Take `O=C(CCN1CCc2ccccc2C(O)(c2ccccc2)C1)c1ccc2c(c1)OCCO2` (configuration not stated): the results for the inhibition in experiment [5] and in experiment [6] were 3.17% and -1.26%, respectively.
With `Cc1ccc(NC(=O)Cn2sc3ccccc3c2=O)cc1`, the inhibition in experiment [5] was 33.2% (active); in experiment [6], 3.75%.
In the same order, the values of `Cc1cccc(-n2ncc(Cl)c(Cl)c2=O)c1` are 31.5% (active) and 2.52%.
`C=CCNc1ncnc2ccc(Br)cc12`: the inhibition was 30.3% in [1]; 21% in experiment [2]; 1.3% in experiment [3]; 42.1% in [4]; 9.27% in experiment [7]; 22.7% in [8].
In the case of `O=C(NN=Cc1ccc(N2CCOCC2)cc1)c1cc2ccccc2cc1O`, the figures for the inhibition in experiment [5] and in experiment [6] were 0.56% and 2.74%, respectively.
On to `CN1CCN(/N=C/c2ccc(-c3ccc([N+](=O)[O-])cc3)o2)CC1`, for which the inhibition in experiment [5] was 17.4%; in experiment [6], 23.5% (active).
Regarding `COc1ccc2c(c1OC)C(=O)OC2Nc1nc(-c2ccccc2)cs1` (configuration not stated), the inhibition is 10.3% in experiment [5] and 6.11% in [6].
With `COc1ccc(NC(=O)C(c2ccncc2)n2c(=O)c(-c3cc4ccccc4[nH]3)nc3ccccc32)cc1` (configuration not stated), the results for the inhibition in experiment [5] and in [6] were 39.5% (active) and 61.5% (active), respectively.
`Cc1ccc(NS(=O)(=O)c2ccc(-c3coc(C)n3)cc2)c(C)c1`: the inhibition in experiment [9] is 57.5%; in experiment [10], 46.7%.
Take `O=C(CSc1nc(Nc2ccccc2)nc(N2CCOCC2)n1)Nc1cc(Cl)ccc1O`: the inhibition in [9] was 31.7%; in experiment [10], 20.4%.
With `CCCc1cc(=O)[nH]c(SCC(=O)Nc2sc3c(c2C#N)CCCC3)n1`, the values for the inhibition in experiment [9] and in [10] were 15.4% and 41.8%, respectively.
In the same order, the values of `Cc1nc2c(OCc3cccc(Cl)c3)cccn2c1N(C)CC1CC1` are 1.83% and 19.3%.
Regarding `COc1cc(NS(=O)(=O)c2ccc3ccccc3c2)c2ncccc2c1`, the inhibition was 35.7% (active) in experiment [5], 18.9% (active) in [6], -24.6% in [9] and 31.6% in experiment [10].
As for `O=C(Nc1nnc(-c2ccccc2)o1)c1cc(-c2cccs2)nc2ccccc12`, the inhibition in experiment [9] is 98.3% (active); in experiment [10] it was 12.6%.
For `Cc1cccc(NS(=O)(=O)c2ccc(-c3cnc(C4CC4)o3)cc2)c1`, the inhibition in experiment [9] was 53.5%; in [10], 37.9%.
On to `c1ccc(C(=NNc2nc3ccccc3s2)c2ccccn2)cc1`, for which the inhibition in [9] is 22.6%; in experiment [10] it was 11.6%.
Regarding `N#Cc1cccc(NC(=O)COC(=O)c2ccccc2C(=O)c2ccc(Cl)c([N+](=O)[O-])c2)c1`, the inhibition is 63.2% (active) in experiment [11], 37.4% (active) in experiment [12], 56.2% (active) in experiment [5] and 11.9% (active) in [6].
As to `CC1CCCCN1S(=O)(=O)c1ccc(C(=O)Nc2nnc(-c3cccs3)o2)cc1` (configuration not stated), the inhibition in experiment [9] is 49.5%; in [10] it was 32%.
As for `CN(C)C(=S)N=c1ssc(=S)n1Cc1ccco1`, the inhibition was -16.6% in experiment [9] and -46.1% in experiment [10].
In the same order, the values of `COc1cccc(CNS(=O)(=O)c2ccc3c(c2)CC(C)N3C(=O)C2CCC2)c1` (configuration not stated) are 73.3% (active) and 58.5%.
Regarding `CCCC1CCC(=NNC(=S)NCCc2ccccc2)CC1` (configuration not stated), the results for the inhibition in experiment [9] and in experiment [10] were 3.69% and -1.56%, respectively.
As to `Cc1csc(NC(=S)Nc2cccc(Cl)c2)n1`, the figures for the inhibition in experiment [9] and in experiment [10] were -131% and -129%, respectively.
Regarding `CCOc1ccc(S(=O)(=O)N2CCCCCC2)c2ccccc12`, the inhibition is 50.4% in experiment [9] and -4.92% in experiment [10].
As for `COc1ccc(CNS(=O)(=O)c2ccc(NC(=O)N3CCCCC3)cc2)cc1`, the inhibition in [9] was 55.3%; in experiment [10], 52.4%.
As for `COCCNc1nc(-n2nc(C)cc2C)nc2sc3c(c12)CCCC3`, the figures for the inhibition in [9] and in experiment [10] were -8.21% and -32%, respectively.
As to `O=C(O)c1ccc2c(c1)C(=O)N(c1ccc(/C=C/C(=O)c3ccccc3)cc1)C2=O`, the inhibition in experiment [5] was 5.5%; in experiment [6], 0.39%; in experiment [13], 0.6%. Moreover, the activation in [14] was 1.47%; in [15], 0.05%.

These data come from PubChem BioAssay.
